Assay [1] can be described thus: Validation of Assay for Modulators of Lamin A Splicing (AID 1459; active = well fitted curve in the direction sought with a large enough effect in the signal ratio; the % refers to the signal ratio;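 also: cells exposed to compound for two days before reading; 0% is about no effect; ratio rise marks activators and ratio drop marks inhibitors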). Put shortly:
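Splicing correction is reported by an EGFP-containing lamin A minigene in stably transfected S3 HeLa cells, while DsRed2 controls for viability and nonspecific signal. Cells are exposed to compounds for 48 hrs before the GFP over RFP ratio is taken.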

Assay [2] concerns the target DNA repair nuclease/redox regulator APEX1 (Homo sapiens) (UniProt P27695). Description: qHTS Validation Assay for Inhibitors of the Human Apurinic/apyrimidinic Endonuclease 1 (APE1) (AID 1705;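 also: TAMRA fluorescence gain over two minutes as APE1 cuts a quenched THF abasic duplex; series mostly up to about 57 µM; % is scaled to controls: 0 for no effect and ±100 for the full control effect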). The method, boiled down: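 Endonuclease activity of human APE1 is followed as dequenching when the enzyme incises a tetrahydrofuran abasic site in a short duplex labelled 5'-TAMRA/3'-BHQ-2 (50 nM final), after 15 min enzyme–compound preincubation at room temperature.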
(Quantitative high-throughput screening tests each substance at several concentrations.)

Assay [3] can be described thus: Counterscreen for APE1 Inhibitors: Fluorescent Dye Displacement Validation Assay (AID 1707).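 Also: plate controls were ThO with dsDNA and no compound for no effect and ThO without dsDNA for full effect.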 Put shortly:
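Reaction mixture of 250 nM Thiazole Orange and 50 nM double-stranded abasic-site DNA was dispensed, compounds were pin-transferred, and fluorescence was read at endpoint (480 nm ex, 540 nm em). Reduced fluorescence indicated dye displacement by DNA binding.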

The target in assay [4] is ATP-dependent DNA helicase Q1 (Homo sapiens) (UniProt P46063). Description: qHTS Validation Assay for Inhibitors of RecQ-Like Dna Helicase 1 (RECQ1) (AID 2353).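 Also: plate controls were DMSO vehicle for no effect and enzyme-free control for full effect.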 Put shortly:
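RECQ1T1 50 nM; forked duplex (20 bp + 30-nt ss tails) 200 nM, ATP 2 mM final; pH 8.0, 2 mM MgCl2, 2.5 ug/ml poly(dI-dC); 15 min compound preincubation; discontinuous kinetic read over 2 h at RT.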

Assay [5] is described as follows: Quantitative high throughput screen for delayed death inhibitors of the malarial parasite plastid, 96 hour incubation (AID 488745). Also: nearly all actives have a fitted effect of over 70% in size. Also: potency is read from the fitted curve at half-maximal effect. Put shortly: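 Readout is firefly luciferase luminescence from an integrated reporter in P. falciparum; lower signal marks inhibited growth. Cultures at 2% hematocrit and 0.1% parasitemia were treated with compound across two generations (96 h, 37 C, 5% CO2).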

Assay [6] can be described thus: Quantitative high throughput screen for delayed death inhibitors of the malarial parasite plastid, 48 hour incubation (AID 488752). Also: nearly all actives have a fitted effect of over 65% in size. Also: potency is read from the fitted curve at half-maximal effect. The method, boiled down:
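First, compound was pinned into RPMI 1640 medium containing 0.5% Albumax. Next, reporter-parasite-infected erythrocytes were added to 2% hematocrit and 0.1% parasitemia. After 48 h at 37 C under 5% CO2, luciferase detection reagent was added and luminescence read.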

For assay [7], the target named is Transient receptor potential cation channel subfamily V member 1 (Homo sapiens) (UniProt Q8NER1). The assay can be described thus: HTS Assay for Compounds that Act as Enhancers of the Vanilloid Receptor 1 (AID 488979). Also: 0% is about no effect. Put shortly: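 TRPV1-expressing cells loaded with Fluo-8 calcium dye; compounds added and calcium influx read kinetically for 3 min (agonist phase), then capsaicin at EC20 added and read 2 min more for enhancement. Fluorescence ex 480/em 520 nm.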
Sequence of Transient receptor potential cation channel subfamily V member 1 (Homo sapiens) (Q8NER1 whole entry, looked up): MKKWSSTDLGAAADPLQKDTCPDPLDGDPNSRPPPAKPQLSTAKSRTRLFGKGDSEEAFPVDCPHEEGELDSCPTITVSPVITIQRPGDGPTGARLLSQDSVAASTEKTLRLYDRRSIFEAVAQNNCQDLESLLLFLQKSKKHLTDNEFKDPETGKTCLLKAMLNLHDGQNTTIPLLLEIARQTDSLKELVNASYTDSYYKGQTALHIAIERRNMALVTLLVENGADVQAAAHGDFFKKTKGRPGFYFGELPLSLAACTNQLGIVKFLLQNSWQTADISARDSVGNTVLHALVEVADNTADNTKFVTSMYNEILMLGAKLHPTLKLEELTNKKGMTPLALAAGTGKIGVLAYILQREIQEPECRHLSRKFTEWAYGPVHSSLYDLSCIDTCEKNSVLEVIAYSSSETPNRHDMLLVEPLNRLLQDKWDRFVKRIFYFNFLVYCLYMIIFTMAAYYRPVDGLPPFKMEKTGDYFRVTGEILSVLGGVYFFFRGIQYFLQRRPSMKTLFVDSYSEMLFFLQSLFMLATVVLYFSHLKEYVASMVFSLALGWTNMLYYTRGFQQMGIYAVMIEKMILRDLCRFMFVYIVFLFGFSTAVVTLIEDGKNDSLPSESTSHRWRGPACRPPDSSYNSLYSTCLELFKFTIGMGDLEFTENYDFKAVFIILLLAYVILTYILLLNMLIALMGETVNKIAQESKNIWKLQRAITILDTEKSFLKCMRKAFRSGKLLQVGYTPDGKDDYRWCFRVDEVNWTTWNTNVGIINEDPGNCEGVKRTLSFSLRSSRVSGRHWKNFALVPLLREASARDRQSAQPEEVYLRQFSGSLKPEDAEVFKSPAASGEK

Assay [8] addresses Thyrotropin receptor (Homo sapiens) (UniProt P16473). Description: qHTS Assay for Antagonists of the Thyroid Stimulating Hormone Receptor (AID 488980). Also: series mostly up to about 58 µM; 0% is about no effect. The method, boiled down:
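Cells expressing human TSHR (HEK293) are dispensed in HBSS/HEPES containing 70 uM RO 20-1724, compound is added, then TSH at EC80 (4 nM final). Antibody in lysis buffer follows, 30 minutes at room temperature before HTRF detection.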

In assay [9] the target is Thyrotropin-releasing hormone receptor (Homo sapiens) (UniProt P34981). The assay can be described thus: qHTS for Small Molecule Agonists and Allosteric Enhancers of Human TRH Receptor: Validation Screen for Agonists (AID 493127;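 active = calcium activation more than 3 SD above the typical response in the agonist read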;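 also: intracellular calcium rise by fluo-8 fluorescence before TRH EC20 addition; 0% is about no effect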). The conditions noted are these: TRH receptor agonist cell assay; at 2 µM; hits give high values. The method, boiled down:
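Compounds are added by online pintool to dye-loaded TRHR cells while fluorescence is recorded every second. A rise in calcium signal during the agonist read marks activation; a later 10 nM TRH addition (EC20) serves the separate enhancer mode.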

Assay [10] has as its target Galactokinase (Homo sapiens) (UniProt P51570). The assay can be described thus: qHTS Validation Assay for Inhibitors of Human Galactokinase (GALK) (AID 493189). Also: 0% is about no effect. Put shortly: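 Compounds were pin-transferred into ATP buffer, then GALK-galactose mix was added (final 5 nM enzyme, 100 uM galactose, 35 uM ATP). After 1 h at room temperature, remaining ATP was measured luminescently.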

Assay [11] in a line: qHTS for differential inhibitors of proliferation of Plasmodium falciparum line GB4 (AID 1816).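 Also: parasite growth measured after 72 h incubation.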 Also: potency is read from the fitted curve at half-maximal effect. The settings on record: Potency: Plasmodium falciparum GB4 proliferation inhibition.
The nature of assay [12]: qHTS for differential inhibitors of proliferation of Plasmodium falciparum line 3D7 (AID 1876). Also: potency is read from the fitted curve at half-maximal effect.
Assay [13] in a line: qHTS for differential inhibitors of proliferation of Plasmodium falciparum line D10 (AID 1877).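 Also: parasites grown with compound for 72 h before DNA staining.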 Also: potency is read from the fitted curve at half-maximal effect.
Assay [14] can be described thus: qHTS for differential inhibitors of proliferation of Plasmodium falciparum line HB3 (AID 1886).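 Also: parasites grown with compound for 72 h before SYBR Green readout.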 Also: potency is read from the fitted curve at half-maximal effect. The settings on record: Potency: Plasmodium falciparum HB3 proliferation inhibition.
A short description of assay [15]: Validation screen for small molecules that induce DNA re-replication in MCF 10A normal breast cells (AID 463097). Also: 0% is about no effect; nearly all actives have a fitted effect of over 60% in size. The method, boiled down:
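DNA re-replication was detected as a rise in nuclei with elevated Hoechst fluorescence after a 48 hr compound exposure of MCF 10A cells at 37 C.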

Assay [16] in a line: Validation screen for small molecules that induce DNA re-replication in SW480 colon adenocarcinoma cells (AID 504364). Also: 0% is about no effect. The method, boiled down:
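Image-based qHTS: compounds were incubated with SW480 cells for 48 hr, nuclei stained with Hoechst, and per-nucleus fluorescence intensity scanned to flag cells with excess DNA content.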

Experimental findings from PubChem BioAssay (NCATS) are described below.

A number with no mark means an inactive call. Records with an inconclusive call do not appear. Active and inactive are the calls of the source. Unless noted, calls follow the shape of the dose curve; as a rule, active = well fitted curve in the direction sought with a large enough effect; inconclusive = small, poorly fitted or top-dose-only effect, or another doubt; inactive = no such curve, though single readings can be large; an effect the other way counts as inactive or inconclusive.

Sequence of Thyrotropin receptor (Homo sapiens) (P16473 whole entry, looked up): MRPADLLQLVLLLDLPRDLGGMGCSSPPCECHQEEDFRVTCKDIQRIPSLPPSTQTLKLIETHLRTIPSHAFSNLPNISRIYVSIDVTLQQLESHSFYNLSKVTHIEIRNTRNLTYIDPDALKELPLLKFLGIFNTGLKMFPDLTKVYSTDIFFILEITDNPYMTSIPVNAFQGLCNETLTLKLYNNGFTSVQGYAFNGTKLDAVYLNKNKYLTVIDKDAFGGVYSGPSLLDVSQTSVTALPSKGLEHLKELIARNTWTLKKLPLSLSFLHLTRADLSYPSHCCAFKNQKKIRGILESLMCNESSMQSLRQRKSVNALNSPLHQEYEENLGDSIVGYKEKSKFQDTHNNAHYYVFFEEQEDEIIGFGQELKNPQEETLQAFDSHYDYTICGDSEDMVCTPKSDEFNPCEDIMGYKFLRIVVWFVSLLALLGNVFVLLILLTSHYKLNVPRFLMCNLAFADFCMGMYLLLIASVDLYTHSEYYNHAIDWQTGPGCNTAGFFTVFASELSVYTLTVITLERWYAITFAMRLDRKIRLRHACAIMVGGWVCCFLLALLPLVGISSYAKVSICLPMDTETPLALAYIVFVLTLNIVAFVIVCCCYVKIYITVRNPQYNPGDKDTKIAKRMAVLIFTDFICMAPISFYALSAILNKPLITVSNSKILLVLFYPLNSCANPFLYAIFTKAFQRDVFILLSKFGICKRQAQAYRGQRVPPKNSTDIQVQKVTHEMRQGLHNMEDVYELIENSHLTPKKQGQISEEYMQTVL
Sequence of Thyrotropin-releasing hormone receptor (Homo sapiens) (P34981 whole entry, looked up): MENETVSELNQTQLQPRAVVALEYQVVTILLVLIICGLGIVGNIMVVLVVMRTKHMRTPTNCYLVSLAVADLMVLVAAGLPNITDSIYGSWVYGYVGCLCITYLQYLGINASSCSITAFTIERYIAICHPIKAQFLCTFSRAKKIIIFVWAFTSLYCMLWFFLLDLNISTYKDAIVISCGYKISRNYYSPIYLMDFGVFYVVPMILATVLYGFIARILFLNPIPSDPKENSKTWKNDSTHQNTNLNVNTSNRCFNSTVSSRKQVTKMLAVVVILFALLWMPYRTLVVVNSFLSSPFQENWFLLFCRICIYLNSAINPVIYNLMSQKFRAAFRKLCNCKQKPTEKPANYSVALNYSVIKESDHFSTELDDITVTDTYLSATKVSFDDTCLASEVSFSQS
Sequence of ATP-dependent DNA helicase Q1 (Homo sapiens) (P46063 whole entry, looked up): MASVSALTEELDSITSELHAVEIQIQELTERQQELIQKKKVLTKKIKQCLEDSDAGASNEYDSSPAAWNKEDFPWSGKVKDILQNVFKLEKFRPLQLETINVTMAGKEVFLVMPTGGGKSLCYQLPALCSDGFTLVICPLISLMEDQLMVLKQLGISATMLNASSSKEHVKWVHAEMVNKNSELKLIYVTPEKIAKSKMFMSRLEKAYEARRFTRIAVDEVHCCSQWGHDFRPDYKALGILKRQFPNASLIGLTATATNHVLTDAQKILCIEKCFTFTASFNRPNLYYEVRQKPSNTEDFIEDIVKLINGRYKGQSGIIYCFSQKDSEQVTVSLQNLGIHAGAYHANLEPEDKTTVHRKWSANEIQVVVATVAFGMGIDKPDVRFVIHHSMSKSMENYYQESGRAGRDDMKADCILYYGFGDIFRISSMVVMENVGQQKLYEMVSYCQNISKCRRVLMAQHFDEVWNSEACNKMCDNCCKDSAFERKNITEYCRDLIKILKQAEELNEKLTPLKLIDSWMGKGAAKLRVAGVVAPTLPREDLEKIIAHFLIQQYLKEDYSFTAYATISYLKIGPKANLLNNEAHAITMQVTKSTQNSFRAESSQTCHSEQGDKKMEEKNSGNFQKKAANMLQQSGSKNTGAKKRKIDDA
Sequence of Galactokinase (Homo sapiens) (P51570 whole entry, looked up): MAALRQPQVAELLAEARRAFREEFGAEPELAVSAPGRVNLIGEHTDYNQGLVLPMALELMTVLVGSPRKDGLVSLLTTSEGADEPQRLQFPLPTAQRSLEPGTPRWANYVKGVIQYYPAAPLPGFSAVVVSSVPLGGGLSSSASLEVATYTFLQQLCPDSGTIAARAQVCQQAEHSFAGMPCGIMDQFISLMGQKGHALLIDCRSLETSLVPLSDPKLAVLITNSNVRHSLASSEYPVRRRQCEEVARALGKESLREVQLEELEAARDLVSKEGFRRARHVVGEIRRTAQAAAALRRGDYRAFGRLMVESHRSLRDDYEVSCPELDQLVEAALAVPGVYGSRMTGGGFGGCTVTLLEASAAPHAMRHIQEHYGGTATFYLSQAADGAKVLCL
Sequence of DNA repair nuclease/redox regulator APEX1 (Homo sapiens) (P27695 whole entry, looked up): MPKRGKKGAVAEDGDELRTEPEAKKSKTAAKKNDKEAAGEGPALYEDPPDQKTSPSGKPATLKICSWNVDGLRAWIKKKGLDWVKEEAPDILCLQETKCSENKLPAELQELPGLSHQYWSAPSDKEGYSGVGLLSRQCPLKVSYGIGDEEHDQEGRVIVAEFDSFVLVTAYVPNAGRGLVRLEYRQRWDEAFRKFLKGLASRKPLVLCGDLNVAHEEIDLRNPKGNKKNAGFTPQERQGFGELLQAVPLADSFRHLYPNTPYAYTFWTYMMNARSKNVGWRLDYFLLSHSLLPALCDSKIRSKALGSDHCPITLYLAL

In the case of `CC(C)C[C@H]1C(=O)N2CCCC2[C@]2(O)O[C@](NC(=O)[C@@H]3C=C4c5cccc6[nH]c(Br)c(c56)C[C@H]4N(C)C3)(C(C)C)C(=O)N12` (some centres undefined), the compound was called inactive in [1], in assay [7], in [8] and in assay [10]. In addition, the Potency result in assay [2], in assay [3] and in assay [4] was “inactive” in each case. Further, the Potency was 9.28 µM (active) in [5] and 8.28 µM (active) in assay [6]. Further, the activation in [9] is 0.625%.
Take `CCCCCCCCCCCCCCC/C=C/[C@@H](O)[C@H](NC(=O)CCCCCCCCCCCCC)OC` (tested in a mixture with another compound): the outcome in assay [1], in assay [15], in [7], in assay [8], in [10] and in assay [16] was inactive. The Potency result in assay [2], in assay [3], in [11], in assay [12], in assay [13] and in assay [14] was “inactive” each time. Further, the Potency result in assay [4], in assay [5] and in [6] was “inactive” each time. Besides, the activation in [9] is 1.19%.
Take `NC(=NCCC[C@H](N)C(=O)O)NO`: the call in assay [1], in assay [15], in assay [7], in [8], in assay [10] and in [16] was inactive. The Potency result in assay [2], in [3], in assay [11], in assay [12], in assay [13] and in assay [14] was “inactive” in each case. In addition, the Potency entry in assay [4], in assay [5] and in assay [6] was “inactive” each time. Moreover, the activation in assay [9] was 0.812%.
As for `NCCCCNS(=O)(=O)c1cccc2c(Cl)cccc12`, the call in [1], in [8] and in assay [10] was inactive. Moreover, the Potency entry in assay [2], in [3] and in [4] was “inactive” each time. Also, the Potency in [11] was 10 µM (active); in assay [12] it was 8.91 µM (active); in assay [13], 10 µM (active); in [14], 12.6 µM (active); in assay [6] it was 14.7 µM (active). In addition, the activation in assay [9] is 0.5%.
In the case of `OC[C@H]1O[C@@H](n2cnc3c(Nc4ccccc4)ncnc32)[C@H](O)[C@H]1O`, the result in assay [1], in assay [15], in [7], in [8], in assay [10] and in [16] was inactive. Besides, the Potency entry in [2], in assay [3], in assay [11], in assay [12], in assay [13] and in assay [14] was “inactive” throughout. In addition, the Potency entry in assay [4] and in assay [6] was “inactive” in each case. Also, the activation in assay [9] was 0.188%.
On to `CC(N)=NCCCC(N)C(=O)O` (centres undefined), for which the result in assay [1], in assay [15], in assay [7], in [8], in [10] and in [16] was inactive. Also, the Potency entry in assay [2], in assay [3], in [11], in assay [12], in assay [13] and in assay [14] was “inactive” each time. Also, the Potency entry in assay [4], in assay [5] and in assay [6] was “inactive” throughout. Further, in assay [9], the activation was 0.938%.
For `CC(C)CN(C)c1nc(N)c(C(=O)N=C(N)N)nc1Cl`, the compound was called inactive in assay [1], in assay [8] and in [10]. Also, the Potency entry in [2], in [3] and in [4] was “inactive” in each case. Further, the Potency in [11] was 11.2 µM (active); in [12] it was 3.98 µM (active); in assay [13], 7.08 µM (active); in assay [14], 8.91 µM (active); in assay [5], 8.28 µM (active); in assay [6], 10.4 µM (active). Also, in assay [9], the activation was 0.812%.
`COc1cc2c(cc1OC)C(c1ccccc1)CN(C)CC2` (centres undefined): the outcome in [1], in assay [15], in assay [7], in assay [8], in assay [10] and in [16] was inactive. Further, the Potency result in [2], in assay [3], in assay [4], in assay [5] and in assay [6] was “inactive” throughout. In assay [12], the Potency is 14.1 µM (active). Moreover, the activation in assay [9] is 1.81%.
For `CCCCC#Cc1nc(N)c2ncn([C@@H]3O[C@H](C(=O)NCC)[C@@H](O)[C@H]3O)c2n1`, the call in assay [1], in [15], in assay [7], in assay [8], in assay [10] and in [16] was inactive. The Potency entry in [2], in assay [3] and in [4] was “inactive” each time. The Potency in assay [12] is 8.91 µM (active); in assay [14], 11.2 µM (active); in assay [5], 13.1 µM (active). Moreover, the activation in assay [9] was -0.438%.
